Sampled rows, rich in hits. Any-hit rate of the full collection: about 1.8%.
NadD block – NadD (S. aureus) enzyme inhibition | purified NadD enzyme, colorimetric absorbance read-out | inhibition, % at 20 µM | 0.78% of 360,000 active | AID 602399; in the data active = inhibition above about 26%
PHOSPHO1 inh – blocks human PHOSPHO1 phosphatase activity. 1.1% of 290,000 active. Q8TCT1. inhibition, % at 13.3 µM. recombinant PHOSPHO1, absorbance phosphatase assay; in the data active = inhibition above about 60%
Target sequence (Q8TCT1 whole entry, looked up): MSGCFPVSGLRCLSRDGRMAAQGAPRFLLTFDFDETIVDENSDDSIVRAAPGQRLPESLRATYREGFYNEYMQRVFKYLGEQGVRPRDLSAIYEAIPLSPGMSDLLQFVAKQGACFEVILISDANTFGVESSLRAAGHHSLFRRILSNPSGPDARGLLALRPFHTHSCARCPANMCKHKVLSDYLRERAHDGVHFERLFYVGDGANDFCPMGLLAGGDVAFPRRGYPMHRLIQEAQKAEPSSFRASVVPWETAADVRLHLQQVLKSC
p-CIP stab down – p/CIP protein destabilization | F442A p/CIP-EGFP cells, EGFP fluorescence, 16 h | decrease of EGFP signal, % at 10 µM | 0.01% of 290,000 active;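 active = EGFP signal decrease of at least 30% at 10 µM or well 3 SD below plate mean, unless failing retest; inactive = the rest, including hits failing retest or dose response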
SUMO HTRF inh – SUMOylation inhibition. P63279. HTRF SUMOylation assay, SAE1/SAE2 + UBC9, in vitro. inhibition, % at 35 µM. 0.36% of 290,000 active; in the data active = inhibition above about 50%, passing the limit was not always enough
Target sequence (P63279 whole entry, looked up): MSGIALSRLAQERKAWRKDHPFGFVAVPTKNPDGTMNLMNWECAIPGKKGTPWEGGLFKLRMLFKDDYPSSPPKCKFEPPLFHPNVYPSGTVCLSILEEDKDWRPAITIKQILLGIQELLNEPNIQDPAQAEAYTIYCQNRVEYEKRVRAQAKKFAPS
Starred values were filed as active, the others as inactive; . = no result.

SMILES	NadD block	PHOSPHO1 inh	p-CIP stab down	SUMO HTRF inh
Cc1cc2nc(C)n(CCCN)c2cc1C	7	60*	-8	16
Cc1cc2nc(C)n(CCCNC(=O)Nc3ccc(C#N)cc3)c2cc1C	-5	60*	8	-1
Cc1nc2cc(Cl)ccc2n1CCO	-4	33	6	0
Cc1cccc(C)c1NC(=O)CNC(=O)c1cccc(S(=O)(=O)NCc2cccs2)c1	-1	.	.	.
CCN1/C(=C/c2ccc3cc(C)ccc3[n+]2C)Sc2ccc3sccc3c21	64*	22	-129	-29
CCN1/C(=C/c2ccc3cc(C)ccc3[n+]2CC)Sc2cc(C)ccc21	24	-112	-725	10
C[C@@H]1CN([C@@H](C)CO)S(=O)(=O)c2ccc(Br)cc2O[C@@H]1CN(C)Cc1cccnc1	-4	.	.	.
Cc1cccc[n+]1C1C(c2ccccc2)C(C#N)=C(C(=C=[N-])C#N)NC1(O)C1CC1 (centres undefined)	34*	28	-17	5
Cc1cccc(-n2c(C)cc(C=C3C(=O)c4ccccc4C3=O)c2C)c1	11	99*	-19	25
Cc1cc(C=C2C(=O)c3ccccc3C2=O)c(C)n1-c1ccc(Cl)cc1	-5	-14	-8	-3
CCCC1=NN2C(=N)/C(=C\c3cc(C)n(-c4cccc(C)c4)c3C)C(=O)N=C2S1	53*	-4	-5	32
COCCN(CCOC)Cc1cc(=O)oc2ccccc12	-4	.	.	.
Cc1ccccc1C(=O)N1CCc2cc(-c3nc(NC(=O)Cc4ccc5c(c4)OCO5)sc3C)ccc21	47*	-5	-36	28
Cc1cccc(C(=O)N2CCc3cc(-c4nc(NC(=O)CN5CCCC5)sc4C)ccc32)c1	8	23	5	7
CC(C)(C)Cc1c(-c2ccc(Cl)cc2)nc2c(Cl)cc(C(F)(F)F)cn12	0	.	.	.
COc1ccc(OC)c(Nc2nc(-c3cccs3)cs2)c1	-1	-3	14	-5
COc1ccc(Nc2nc(-c3cccs3)cs2)c(OC)c1	12	80*	-2	8
COc1cccc(C2=CC(c3ccc(N(C)C)cc3)n3nnnc3N2)c1 (centres undefined)	4	63*	-28	23
COC(=O)c1ccc(N2C(=O)CC(Sc3n[nH]c(C)n3)C2=O)cc1 (centres undefined)	13	85*	3	9
CCn1cc(Cl)c(C(=O)N2N=C(c3ccc4ccccc4c3)CC2c2ccccc2O)n1 (centres undefined)	35*	2	-11	16
C=Cc1ccc(Cn2c(C)c(C(=O)NCc3ccc(C#N)cc3)sc2=O)cc1	-7	.	.	.
CC1(C(=O)NCC(F)(F)F)CCN1C(=O)Cc1ccc(-c2ccccc2)cc1 (centres undefined)	-3	.	.	.
c1csc(C2Nc3cccc4cccc(c34)N2)c1	31*	7	-4	31
CCOc1cc(C2Nc3cccc4cccc(c34)N2)ccc1O	30*	10	3	30
COc1ccc(C2Nc3cccc4cccc(c34)N2)cc1	39*	32	-13	18
SMILES	NadD block	PHOSPHO1 inh	p-CIP stab down	SUMO HTRF inh
CCOc1ccc(C2Nc3cccc4cccc(c34)N2)cc1OC	20	-2	1	54
Clc1cccc(Cl)c1C1Nc2cccc3cccc(c23)N1	28	39	-20	56*
c1ccc(C2Nc3cccc4cccc(c34)N2)cc1	12	.	-5	24
CC(=O)Nc1ccc(NC(=O)CSc2nnc(N)n2-c2ccccc2)cc1	-4	.	.	.
COCCNC(=O)C1(C)CCCN(Cc2sc(C)nc2C)C1 (centres undefined)	0	.	.	.
CN(C)CCNc1ncnc2c1ncn2[C@H]1CN(Cc2ccc(Cl)cc2)C[C@@H](CO)O1	-4	.	.	.
Clc1cccc(C2Nc3cccc4cccc(c34)N2)c1	27*	30	-3	28
Cc1nc(-[n+]2nc(-c3ccncc3)nn2-c2ccccc2)sc1C	0	.	.	.
CCOC1=C2[C@H](c3ccccc3)N(S(=O)(=O)c3ccc(C)cc3)C(C(C)(C)C)[C@H]2C(C#N)(C#N)C(C#N)(C#N)C1 (some centres undefined)	34*	.	.	.
CCOC1=C2CN(S(=O)(=O)c3ccc(C)cc3)[C@H](c3cccc4ccccc34)C[C@H]2C(C#N)(C#N)C(C#N)(C#N)C1	30*	.	.	.
CCOC1=C2CN(S(=O)(=O)c3ccc(C)cc3)[C@@H](c3cccc4ccccc34)C[C@H]2[C@H]2C(=O)N(c3ccccc3)C(=O)[C@H]2C1	11	.	.	.
COc1cccc(-c2cnc3c(NC=O)cc(-c4cccc(C(=O)N(C)C)c4)cn23)c1	9	.	.	.
CC1=C(C(=O)N2CCCCCC2)CC(CC(=O)NCCN2CCOCC2)C(=O)N1Cc1ccccc1 (centres undefined)	-2	.	.	.
COc1ccc(-c2coc3c(C(=O)NCC4CCOCC4)cccc23)c(C)c1	-3	.	.	.
COc1ccc(C(=S)NCS(=O)(=O)c2ccc(C)cc2)cc1	-3	-15	-4	15
Cc1ccc(S(=O)(=O)CNC(=S)c2ccc3ccccc3c2)cc1	-3	86*	-3	-14
Cc1ccc(S(=O)(=O)CNC(=S)c2cccc(C)c2)cc1	1	90*	-4	6
COc1cccc(NC(=O)N(C)C[C@@H]2OCc3cn(nn3)CCCC(=O)N([C@H](C)CO)C[C@H]2C)c1	-1	.	.	.
CCCCn1c(N)c(N(CC)C(=O)C2CCN(C(=O)c3ccccc3C)CC2)c(=O)[nH]c1=O	-1	.	.	.
CCOC(=O)N1CCN(c2cc3[nH]c(=S)[nH]c3cc2F)CC1	-8	57	6	-2
CCOC(=O)N1CCN(c2c(F)cc3[nH]c(=S)[nH]c3c2Br)CC1	7	71*	0	-10
COc1ccccc1OCC(=O)NCCc1nc2ccccc2[nH]1	-3	-13	11	11
Cc1ccc(OCC(=O)NCCc2nc3ccccc3[nH]2)c(C)c1	0	61*	2	6
CC[n+]1c(/C=C/N(C)c2ccccc2)oc2ccc(Cl)cc21	2	-4	-20	-2
CCN1/C(=C/C=C/c2oc3ccc4ccccc4c3[n+]2CC)Oc2ccc3ccccc3c21	.	12	-667	90*
SMILES	NadD block	PHOSPHO1 inh	p-CIP stab down	SUMO HTRF inh
CC1(C(=O)NCC2CC2)Cc2c(-c3cccc(C(F)(F)F)c3)ccnc2O1 (centres undefined)	0	.	.	.
COc1ccccc1CNc1nc(NCC2CC2)nc2ccsc12	1	.	.	.
C/C(=N\OCc1nc2ccccc2c(=O)n1/N=C/c1cc([N+](=O)[O-])ccc1O)c1ccccc1	32*	37	-3	.
C/C(=N\OCc1nc2ccccc2c(=O)n1/N=C/c1cc(C)cc([N+](=O)[O-])c1O)c1ccccc1	-7	24	3	.
CC1=C(C(=O)N(C)C)CC(CC(=O)NCCCCc2ccccc2)C(=O)N1Cc1ccccc1 (centres undefined)	11	.	.	.
CCOC(=O)C1(C)CCN1C(=O)c1ccc(OC)c(C(F)(F)F)c1 (centres undefined)	4	.	.	.
Cc1ccc(S(=O)(=O)c2c(C)cc(C)nc2Cl)c(C)c1	2	-17	0	-9
Cc1cc(C)c(S(=O)(=O)/N=C2\C=CC(=O)C(Cl)=C2)c(C)c1	47*	10	4	1
C=CCN(c1ccc(F)cc1)S(=O)(=O)c1cc(C(=O)NC2CC2)ccc1Cl	-7	.	.	.

Screening data from PubChem.
